Compound activity deposited in PubChem by National Center for Advancing Translational Sciences (NCATS).
Only some compounds are listed: those with a hit (about 18% of all), similar ones and a draw of the others.
TDP1 cell noCPT – qHTS for Inhibitors of human tyrosyl-DNA phosphodiesterase 1 (TDP1): qHTS in cells in absence of CPT; DT40 Tdp1-/- hTDP1 cells, no CPT, ATP luminescence, 48 h; Potency, µM (titrated, usually from 46.2 µM), actives largely listed as inhibitors; 420,000 compounds, 15% hits; also: nearly all actives have a fitted effect of over 55% in size
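Compound effects on proliferation are scored in DT40 Tdp1-/-;hTDP1 cells in the absence of CPT. ATP levels (CellTiter-Glo luminescence) are recorded after a ≥48 hr, 37 °C incubation.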
IL-1B inflam inh – blocks inflammasome-driven IL-1 beta release | THP-1 LPS/ATP IL-1B secretion, AlphaLISA, 16 h; hits give low values | activity change, % at 57.5 µM | 360,000 compounds, 4.7% hits | AID 743279; in the data active = activity change below about -50%; inconclusive = mostly about -30% to -49%
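Secreted IL-1B measured by AlphaLISA bead assay after 16 h compound exposure of THP-1 cells; compounds (final up to 57.5 uM) added 1 h before LPS (250 ng/mL) and ATP (1.25 mM) stimulation; lower signal means less secretion.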
TDP1 cell CPT – growth inhibition of DT40 Tdp1-/-;hTDP1 cells with camptothecin (screen for TDP1 inhibitors); chicken DT40 Tdp1-/-;hTDP1 cells + 20 nM CPT, ATP luminescence, 48 h; 420,000 compounds, 12% hits; Potency, µM (top dose mostly 46.2 µM), most hits filed as inhibitors; AID 686979; also: nearly all actives have a fitted effect of over 55% in size
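Chicken DT40 Tdp1-/- cells complemented with human TDP1, 400 cells/well, exposed to compounds plus 20 nM camptothecin for at least 48 h at 37 C; viability read as ATP content by CellTiter-Glo luminescence.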
Six1-Eya2 blk – inhibitors of human Six1/Eya2 interaction; Q15475+O00167; AlphaScreen GST-Six1/His-Eya2 binding, biochemical; hits give low values; activity change, % (concentration not given with the values); 360,000 compounds, 0.56% hits; AID 651725; in the data active = activity change below about -65%; inconclusive = mostly about -30% to -63%
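Homogeneous AlphaScreen proximity assay pairing GST-Six1 with His-tagged Eya2 (added as 5X mix: 250 nM and 500 nM) in 50 mM Tris pH 8.0, 300 mM NaCl, 1 mM TCEP. Glutathione donor and nickel acceptor beads; 1 h, 37 °C, dark.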
CtBP-E1A inh – inhibitors of CtBP/E1A interaction; AlphaScreen GST-E1A/His-CtBP binding, 1536-well; hits give low values; activity change, % (concentration not given with the values); 340,000 compounds, 0.49% hits; in the data active = activity change below about -65%; inconclusive = mostly about -30% to -63%
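Homogeneous bead-based format: GST-tagged E1A captured on glutathione donor beads, His-tagged CtBP on nickel acceptor beads; compounds precede bead addition by 2 h at 37 °C.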
TDP1 block – TDP1 (human) enzyme inhibition; Q9NUW8; recombinant TDP1, AlphaScreen DNA substrate cleavage; Potency, µM (titrated, usually from 130 µM), actives largely listed as inhibitors; 350,000 compounds, 0.28% hits; also: nearly all actives have a fitted effect of over 40% in size
Target sequence (Q9NUW8 whole entry, looked up): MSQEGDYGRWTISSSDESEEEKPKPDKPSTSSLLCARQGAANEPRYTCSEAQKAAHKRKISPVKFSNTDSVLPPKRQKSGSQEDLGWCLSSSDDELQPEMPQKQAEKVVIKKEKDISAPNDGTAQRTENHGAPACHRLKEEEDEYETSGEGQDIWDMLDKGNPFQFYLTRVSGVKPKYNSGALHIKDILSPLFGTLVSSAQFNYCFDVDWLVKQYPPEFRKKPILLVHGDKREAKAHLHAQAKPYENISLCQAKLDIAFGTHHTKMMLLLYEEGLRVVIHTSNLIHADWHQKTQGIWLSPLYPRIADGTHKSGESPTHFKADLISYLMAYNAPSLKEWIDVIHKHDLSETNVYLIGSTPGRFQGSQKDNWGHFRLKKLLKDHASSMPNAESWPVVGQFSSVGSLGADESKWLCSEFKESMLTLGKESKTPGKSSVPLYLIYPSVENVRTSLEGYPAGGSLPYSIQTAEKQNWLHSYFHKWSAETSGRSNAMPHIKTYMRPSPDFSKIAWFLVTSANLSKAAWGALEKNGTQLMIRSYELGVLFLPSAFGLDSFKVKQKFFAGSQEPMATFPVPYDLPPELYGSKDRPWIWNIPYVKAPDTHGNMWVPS
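Here, a 5' biotin and 3' phosphotyrosine-FITC DNA oligonucleotide reports Tdp1 activity: intact substrate bridges AlphaScreen beads, while cleavage leaves a 3' phosphate and drops signal. All incubations at room temperature.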
Each line names hits and unclear results; the compound was inactive in the other large screens. Unless noted, calls follow the shape of the dose curve; as a rule, active = well fitted curve in the direction sought with a large enough effect; inconclusive = small, poorly fitted or top-dose-only effect, or another doubt; inactive = no such curve, though single readings can be large; an effect the other way counts as inactive or inconclusive.

COc1ccc(CC(=O)OC2CCCN(C)C2)cc1 (stereo unspecified)	none
O=C(NNC1=NCCCCC1)Nc1ccc(Cl)cc1	none
COc1ccccc1NC(=S)Nc1cccc2cnccc12	TDP1 cell noCPT 23µM, TDP1 cell CPT 26µM
COCCn1cnc2c1c(=O)[nH]c(=O)n2Cc1ccccc1	none (no result: CtBP-E1A inh, TDP1 block)
COc1cccc(NC(=O)COC(=O)c2c(C)nn(-c3ccccc3)c2C)c1	IL-1B inflam inh -56, TDP1 cell CPT inconclusive
Cc1cc(OCc2cc(C(=O)NC3CCC3)no2)cc(C)c1Cl	TDP1 cell noCPT inconclusive, TDP1 cell CPT inconclusive (no result: CtBP-E1A inh)
COCCOC(=O)c1[nH]c2c(c1C)C(=O)CC(c1ccc(N(C)C)cc1)C2 (stereo unspecified)	TDP1 cell noCPT inconclusive
COc1ccccc1N1CCN(CCn2c(=O)[nH]c3c([nH]c4ccccc43)c2=O)CC1	none (no result: IL-1B inflam inh, Six1-Eya2 blk, CtBP-E1A inh)
COc1ccc([N+](=O)[O-])c(C=CC(=O)c2ccccn2)c1	TDP1 cell noCPT 2.3µM, IL-1B inflam inh -105, TDP1 cell CPT 5.2µM (no result: TDP1 block)
CC[C@H]1CCCCc2ccccc2[C@@H](C(=O)C[C@@H](O)CC(C)=O)OC1=O	TDP1 cell noCPT inconclusive, TDP1 cell CPT 15µM
C(=N\N(c1ccccc1)c1ccccc1)/c1ccccn1	TDP1 cell noCPT 29.1µM
CCCCCCN1CC(=O)N2[C@@H](Cc3c([nH]c4ccccc34)C2(C)C)C1=O	TDP1 cell noCPT inconclusive, TDP1 cell CPT inconclusive (no result: CtBP-E1A inh, TDP1 block)
O=S(=O)(Nc1ccc(C(O)(C(F)(F)F)C(F)(F)F)cc1)c1ccc(Cl)c2nonc12	TDP1 cell noCPT 14.6µM, IL-1B inflam inh -113.7, TDP1 cell CPT 13µM (no result: TDP1 block)
Cc1csc(N(C(=O)c2cccc(S(=O)(=O)N3CCCC3)c2)c2ccccc2)n1	TDP1 cell noCPT 18µM, TDP1 cell CPT 21µM
Oc1ccc(N=Cc2ccc(O)c(O)c2)cc1	TDP1 cell noCPT inconclusive, IL-1B inflam inh -55.3, TDP1 cell CPT inconclusive, Six1-Eya2 blk inconclusive
CCOC(=O)C1=NN(c2ccc(C)cc2)C2(S1)SC(C(C)=O)=C(C)N2c1ccccc1 (stereo unspecified)	TDP1 cell noCPT 21µM, TDP1 cell CPT inconclusive
O=C(c1ccco1)N1CCN(C2CN(Cc3ccc([N+](=O)[O-])cc3)S(=O)(=O)C2)CC1 (stereo unspecified)	none (no result: TDP1 block)
COc1ccc(N(CC(=O)NCCSCc2ccccc2C)S(=O)(=O)c2ccccc2)cc1	TDP1 cell noCPT 16µM, TDP1 cell CPT 16µM
Cc1cccc(COc2ncnc3nc[nH]c23)c1	TDP1 cell noCPT 13µM, TDP1 cell CPT inconclusive
COc1ccccc1C(=O)N=C1SC2CS(=O)(=O)CC2N1c1ccccc1 (stereo unspecified)	none
O=C(NCCCO)c1cc([N+](=O)[O-])cc2c1C=Cc1ccccc1O2	TDP1 cell noCPT inconclusive, TDP1 cell CPT inconclusive
O=c1cc(-c2ccco2)nc(-c2cccs2)o1	none
COc1cccc(N2CCN(C(C)C(=O)NC34CC5CC(CC(C5)C3)C4)CC2)c1 (stereo unspecified)	TDP1 cell noCPT 16.4µM, TDP1 cell CPT inconclusive (no result: TDP1 block)
COC(=O)c1ccccc1NC(=O)CC(=O)Nc1ccccc1C(=O)OC	TDP1 cell noCPT inconclusive (no result: CtBP-E1A inh, TDP1 block)
CCOC(=O)N1CCN(C(=O)c2ccc3c(c2)NC(=O)/C(=C\c2ccc(OC)c(OC)c2)S3)CC1	TDP1 cell noCPT 16µM, TDP1 cell CPT inconclusive (no result: CtBP-E1A inh)
CN(CC(=O)Nc1cccc(F)c1)CC(=O)N(C)c1c(N)n(Cc2ccccc2)c(=O)[nH]c1=O	none
